TRPV1 PAM: potentiators of human vanilloid receptor 1 (TRPV1); Q8NER1; actives 0.02% (n = 320,000); TRPV1-expressing cells, Fluo-8 calcium influx, capsaicin EC20 potentiation; potentiation, % at 8.33 µM; in the data active = potentiation above about 80%; inconclusive = between about 30% and that limit; also: 0% is about no effect
Target sequence (Q8NER1 whole entry, looked up): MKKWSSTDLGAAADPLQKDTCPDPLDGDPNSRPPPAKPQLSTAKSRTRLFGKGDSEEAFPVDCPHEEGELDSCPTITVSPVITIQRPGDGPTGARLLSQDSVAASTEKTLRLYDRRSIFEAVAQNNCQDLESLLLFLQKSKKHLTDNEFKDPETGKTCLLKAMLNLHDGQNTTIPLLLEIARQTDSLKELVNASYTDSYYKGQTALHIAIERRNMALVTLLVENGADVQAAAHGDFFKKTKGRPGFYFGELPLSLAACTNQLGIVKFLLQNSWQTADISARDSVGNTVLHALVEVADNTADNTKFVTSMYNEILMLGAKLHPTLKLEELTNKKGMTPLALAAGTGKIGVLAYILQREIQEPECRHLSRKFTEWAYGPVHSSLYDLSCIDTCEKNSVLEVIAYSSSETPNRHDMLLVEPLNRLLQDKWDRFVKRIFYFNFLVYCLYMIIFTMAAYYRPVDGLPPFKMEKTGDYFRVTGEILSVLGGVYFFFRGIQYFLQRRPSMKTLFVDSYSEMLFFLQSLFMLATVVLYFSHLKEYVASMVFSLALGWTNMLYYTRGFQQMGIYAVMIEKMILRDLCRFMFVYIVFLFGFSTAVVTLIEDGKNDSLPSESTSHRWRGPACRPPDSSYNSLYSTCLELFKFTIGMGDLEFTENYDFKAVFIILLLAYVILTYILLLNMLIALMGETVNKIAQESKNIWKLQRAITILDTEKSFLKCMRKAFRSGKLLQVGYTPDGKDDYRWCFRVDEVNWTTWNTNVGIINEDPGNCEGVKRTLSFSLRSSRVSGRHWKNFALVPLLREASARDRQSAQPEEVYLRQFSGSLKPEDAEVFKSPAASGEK
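Fluo-8 calcium influx in TRPV1-expressing cells, kinetic read (ex 480/em 520 nm). Compound added and read 3 min for agonist activity, followed by capsaicin at EC20 final and 2 min further read for enhancement.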
TRPV1 ag: agonists of human vanilloid receptor 1 (TRPV1). actives 0.19% (n = 320,000). AID 540275. activation, % at 8.33 µM. TRPV1-expressing cells, Fluo-8 calcium influx, agonist mode. Q8NER1; in the data active = activation above about 80%; inconclusive = between about 30% and that limit; also: 0% is about no effect
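Cells expressing TRPV1 were dye-loaded with Fluo-8 and read kinetically: 10 s baseline, 3 min after compound (agonist portion), then 2 min after EC20 capsaicin (allosteric enhancer portion). Calcium-bound dye fluorescence at 480/520 nm.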
hERG WT inh: KCNH2 (human, wildtype) channel inhibition; U2OS, BacMam KCNH2, thallium flux FluxOr; active compounds read low; activity change, % at 1.84 µM; actives 0.37% (n = 340,000); AID 720551;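 active = maximum activity change below -70%; inconclusive = maximum activity change between -70% and -50%; inactive = maximum activity change above -50%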; also: % is scaled to controls: 0 for no effect and ±100 for the full control effect
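U2OS cells transduced with wild-type KCNH2 virus are loaded with FluxOr dye for 45 min, and thallium flux is measured in kinetic reads before and after stimulation buffer. Rate constants are normalized to DMSO controls.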
KCNH2 3.1 block: inhibitors of human KCNH2 3.1 potassium channel isoform. U2OS KCNH2 3.1, thallium flux FluxOr; active compounds read low. activity change, % (tested at about 1.8 µM). actives 0.95% (n = 340,000);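 active = maximum activity change below -70%; inconclusive = maximum activity change from -70% to -50%; inactive = maximum activity change above -50%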;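 also: thallium influx rate constant from kinetic fluorescence after stimulation buffer; % is scaled to controls: 0 for no effect and ±100 for the full control effect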
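U2OS cells transduced with KCNH2 3.1 mutant virus (1.77 x 10^8 /mL, 4 h), plated overnight at 37 C, loaded 45 min with FluxOr dye plus Red40 quencher. Thallium flux rate constant from kinetic reads after stimulation buffer, normalised to controls.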
The depositor's hits bear a star; i = inactive; ? = inconclusive; . = no result shown; + = active, no number. Shown are actives, neighbours in structure and some others; about 1.2% of the full set was active somewhere.

SMILES	TRPV1 PAM	TRPV1 ag	hERG WT inh	KCNH2 3.1 block
Nc1nc(-c2ccccc2Cl)cs1	.	.	4	-71*
COc1cc(/C=N/NC(=O)C2CCN(CC(O)COCc3ccccc3)CC2)ccc1O (stereo not drawn)	-4	1	-128*	-99*
CCC(=O)c1cc(F)c(N2CCN(C(=O)Cc3ccccc3)CC2)cc1C	-8	91*	-7	3
CCC(=O)N(CCC(Cc1ccccc1)c1ccco1)Cc1ccco1 (stereo not drawn)	-6	25	3	21
COc1cc(CNC(=O)CCCC/C=C\C(C)C)ccc1O	-2	80*	.	.
CC1=C(C(=O)N(C)C)CC(CC(=O)NCc2cccc3ccccc23)C(=O)N1CCCN1CCCC1=O (stereo not drawn)	.	.	-18	-11
CCCCCCCC(=O)N/N=C/c1ccc(Br)cc1	-6	?	9	-82*
Cc1ccc(N2CC(C(=O)Nc3cccc(S(=O)(=O)N4CCOCC4)c3)CC2=O)cc1 (stereo not drawn)	.	.	-3	4
Cc1ccc2nc3sc(C(=O)Nc4ccc(F)cc4)cc3cc2c1	12	-2	.	.
O=C(Cc1ccc(F)cc1)N[C@@H]1c2ccccc2CC[C@H]1OCc1ccccc1	.	.	0	-8
C=CCOc1ccccc1C1C2=C(CC(C)(C)CC2=O)Nc2c1c(=O)n(C)c(=O)n2C (stereo not drawn)	0	-2	1	-178*
CCOc1ccc(CN2CCN(Cc3cc4c(cc3Cl)OCO4)CC2CCO)cc1 (stereo not drawn)	-17	?	-111*	-119*
Cc1cc(N2CCOCC2)nc2ccc(NC(=S)NCCC(C)C)cc12	16	4	9	-88*
O=C1C2C3CCCC3=C3CCCC3C2C(=O)N1c1ccccc1Cl (stereo not drawn)	10	2	.	.
Cc1csc(=O)n1CC(=O)OCC(=O)NC(C)c1ccc(F)cc1 (stereo not drawn)	5	1	-4	14
COc1ccc(NC(=O)c2ccc(-c3ccc(-c4noc(C)n4)cc3C)cc2)cc1N1CCN(C)CC1	7	0	8	-87*
O=C(Cn1c(=O)c2c(ncn2Cc2ccccc2)n(Cc2ccccc2)c1=O)NC1CC1	-1	1	-3	-90*
CCCOc1ccc(C2NC(=S)NC(C)=C2C(=O)c2ccccc2)cc1OC (stereo not drawn)	-3	-2	-6	-112*
Cc1ccc(NC(=O)CN2CCN(C(=O)c3ccco3)CC2)cc1S(=O)(=O)N(C)C	.	.	38	0
O=C(C1CCN(CC2CC=CCC2)CC1)N(CCc1ccccc1)Cc1ccccc1 (stereo not drawn)	-4	0	-4	.
COC(=O)c1ccc(OCC2c3cc(OC)c(OC)cc3CCN2C(=O)c2ccco2)cc1 (stereo not drawn)	12	-3	-3	-173*
CCCCCCC1CC(=CN(C)C)C(=O)O1 (stereo not drawn)	.	.	3	-1
CCCCC[C@@H](/C=C/C1C(=O)C=C[C@H]1C/C=C\CCCC(=O)O)OC(C)=O (stereo partly drawn)	.	.	0	4
Cc1cc(C(=O)Nc2ccc(C(=O)O)cc2)c(C)o1	10	0	-12	11
Cc1cc(=O)n(Nc2ccccc2)c(O)c1C#N	.	.	-15	0
SMILES	TRPV1 PAM	TRPV1 ag	hERG WT inh	KCNH2 3.1 block
COc1ccccc1C1CCN(Cc2ccc3ccccc3c2)CC1	-9	2	-209*	-188*
Cc1noc(C)c1NC(=O)N(C)C[C@H]1OCCCC[C@@H](C)Oc2ccc(NS(=O)(=O)c3ccccc3)cc2C(=O)N([C@H](C)CO)C[C@@H]1C	.	.	-6	3
O=C1NC(CCO)C(=O)NC1CCO (stereo not drawn)	.	.	1	-2
COc1cc(Cl)ccc1OCc1cc(C(=O)N2CCN(C3CCCCC3)CC2)no1	.	.	32	-12
CCOC(=O)c1ccc(NC(=O)/C=C/c2cccs2)cc1	2	84*	-11	-14
OC1COCOC1C(O)C1OCOCC1O (stereo not drawn)	.	.	-1	-4
COC(=O)c1ccc(Cn2cnc3c(cnn3-c3ccc(Cl)cc3)c2=O)o1	-4	10	-7	-75*
Cc1cccn2c(NCc3ccc4c(c3)OCO4)c(-c3ccc(O)cc3)nc12	-16	17	8	-94*
N#CC(C#N)=C1C=C2C=C(N3CCCCCC3)CCC2CC1 (stereo not drawn)	-6	93*	.	-45
CC1(C)OC(=O)C2(Cc3ccccc3N3CCCC32)C(=O)O1 (stereo not drawn)	2	-3	.	.
Cc1cccc(NC(=O)CSc2nncn2N)c1C	.	.	14	6
COc1ccc(NC(=O)c2cc([N+](=O)[O-])ccc2N2CCCC2)cc1S(N)(=O)=O	1	1	-2	-8
COc1ccccc1C1CCN(Cc2ccccc2)CC1	8	4	19	0
CCOc1ccc(/C=N/NC(=O)c2nnn(-c3nonc3N)c2CN(C)C2CCCCC2)cc1	-4	0	-102*	-26
COc1cccc(-c2nnc(NC(=O)C3CCCCC3)o2)c1	2	0	-20	-84*
CCN1/C(=C/C=C/c2sc3ccccc3[n+]2CC)Sc2ccccc21	11	-4	-12	-13
COC1=CC(=Cc2c(N)n3nc(CC(=O)N4CCCCC4)sc3nc2=O)C=C(OC)C1=O	-8	?	-70*	10
COc1ccc(CCNC(=O)CSCc2ccc([N+](=O)[O-])cc2)cc1	-22	26	2	6
O=S(=O)(c1ccc(Br)cc1F)N1CCC(O)CC1	.	.	-14	-6
Cc1ccc(SCc2nc3ccccc3n2CC(=O)Nc2ccc(Cl)cc2)cc1	5	3	18	-1
O=C(c1cccc(S(=O)(=O)N2CCOCC2)c1)N(Cc1ccc(F)cc1)Cc1ccco1	-1	15	42	-135*
CCCCCOc1ccc(C(C)(O)C(CN2CCOCC2)c2ccccc2)cc1 (stereo not drawn)	-8	3	-6	-5
COc1cc2c(cc1OC)C1O[C@](CCCCN3C(=O)c4ccccc4C3=O)(C2)Oc2c1c(=O)oc1ccccc21	i	i	.	.
COc1ccc(C(=O)N/N=C/c2ccc(OC)c(CN3CCN(c4ccc(F)cc4)CC3)c2)cc1	-7	1	-168*	-110*
COC(C(=O)NNS(=O)(=O)c1ccccc1[N+](=O)[O-])c1ccccc1 (stereo not drawn)	10	1	-96*	12
O=S(=O)(c1ccc(Cl)nc1)N1CCCc2ccccc21	15	-6	3	4
CCN(CC(=O)NCc1cccs1)C(=O)c1ccc(S(=O)(=O)Nc2ccccc2Cl)cc1	5	0	1	-7
COc1ccc(CCNC(=O)C2CC3Cn4c(nc5cc(Cl)c(Cl)cc54)C3N2C)cc1 (stereo not drawn)	7	0	-252*	-13
COC(=O)[C@@]12CCCCN1[C@H](c1ccc(-c3ccc(F)cc3)c(OC)c1)[C@H]1C(=O)N(C)C(=O)[C@H]12	.	.	-7	-95*
O=C(c1ccc2c(c1)OCO2)C1CCCN(Cc2cc(F)ccc2-n2cccn2)C1 (stereo not drawn)	11	-1	-15	-72*
